Source: PubChem BioAssay AID1159580 (chemical genetic matrix, 2015)
The whole screen tested about 5,500 compounds, of which about 2,000 (36%) were called active. Roughly 18% stayed inconclusive and do not appear here. Some of the results follow. Unmarked numbers belong to inactive results. No stated cut-off is given here; in the data, active means normalized growth mostly below about 0.91 (no sharp cut-off); inconclusive means no clear call, values can overlap the other calls; inactive means mostly above about 0.92.

Test: chemical genetic growth profiling, strain panel (AID 1159580);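 further: tested at 20 µM; growth read once vehicle control cultures reached saturation at 30 °C; 1 = growth at the plate median or of vehicle wells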
Details: S. cerevisiae deletion strains, growth OD

Molecule `NC(=S)N/N=C1/CCCc2ccccc21` has a normalized growth (locus YAR019C, strain CDC15, stronger effect = lower value) of 0.923, a normalized growth (locus YBL105C, strain PKC1, stronger effect = lower value) of 0.944 and a normalized growth (locus YBR135W, strain CKS1, stronger effect = lower value) of 0.939. The normalized growth (locus YBR136W, strain MEC1, stronger effect = lower value) was 0.909, the normalized growth (locus YBR160W, strain CDC28, stronger effect = lower value) was 0.905 and the normalized growth (locus YDL017W, strain CDC7, stronger effect = lower value) was 0.921. The normalized growth (locus YDL028C, strain MPS1, stronger effect = lower value) was 0.924, the normalized growth (locus YDL101C, strain DUN1, stronger effect = lower value) was 0.921 and the normalized growth (locus YDL108W, strain KIN28, stronger effect = lower value) was 0.906. The normalized growth (locus YDL214C, strain PRR2, stronger effect = lower value) was 0.805, the normalized growth (locus YDR052C, strain DBF4, stronger effect = lower value) was 0.884 (active) and the normalized growth (locus YDR054C, strain cdc34, stronger effect = lower value) was 0.885. For the same molecule, the normalized growth (locus YDR226W, strain ADK1, stronger effect = lower value) was 0.866 (active), the normalized growth (locus YDR477W, strain SNF1, stronger effect = lower value) was 0.748 and the normalized growth (locus YER123W, strain YCK3, stronger effect = lower value) was 0.891. The normalized growth (locus YER133W, strain GLC7, stronger effect = lower value) was 0.802, the normalized growth (locus YFL009W, strain cdc4, stronger effect = lower value) was 0.92 and the normalized growth (locus YFL029C, strain CAK1, stronger effect = lower value) was 0.921. The normalized growth (locus YFR003C, strain YPI1, stronger effect = lower value) was 0.913, the normalized growth (locus YFR019W, strain FAB1, stronger effect = lower value) was 0.925 and the normalized growth (locus YFR028C, strain CDC14, stronger effect = lower value) was 0.834 (active). It also gave a normalized growth (locus YGR040W, strain KSS1, stronger effect = lower value) of 0.805, a normalized growth (locus YGR052W, strain FMP48, stronger effect = lower value) of 0.746 and a normalized growth (locus YGR092W, strain DBF2, stronger effect = lower value) of 0.814. The normalized growth (locus YHR030C, strain SLT2, stronger effect = lower value) was 0.805 (active), the normalized growth (locus YHR079C, strain IRE1, stronger effect = lower value) was 0.954 and the normalized growth (locus YHR082C, strain KSP1, stronger effect = lower value) was 0.935. The normalized growth (locus YHR205W, strain SCH9, stronger effect = lower value) was 0.993, the normalized growth (locus YIL147C, strain SLN1, stronger effect = lower value) was 0.91 and the normalized growth (locus YJL095W, strain BCK1, stronger effect = lower value) was 0.934. For the same molecule, the normalized growth (locus YJL128C, strain PBS2, stronger effect = lower value) was 0.966, the normalized growth (locus YJL157C, strain FAR1, stronger effect = lower value) was 0.749 and the normalized growth (locus YJR016C, strain ILV3, stronger effect = lower value) was 0.896 (active). The normalized growth (locus YJR066W, strain TOR1 (second series), stronger effect = lower value) was 0.824, the normalized growth (locus YJR066W, strain TOR1, stronger effect = lower value) was 0.765 and the normalized growth (locus YKL048C, strain ELM1, stronger effect = lower value) was 0.781 (active). For the same molecule, the normalized growth (locus YKL067W, strain YNK1, stronger effect = lower value) was 0.796, the normalized growth (locus YKL101W, strain HSL1, stronger effect = lower value) was 0.822 and the normalized growth (locus YKL193C, strain SDS22, stronger effect = lower value) was 0.922. The normalized growth (locus YKL203C, strain TOR2, stronger effect = lower value) was 0.589 (active), the normalized growth (locus YLR113W, strain HOG1, stronger effect = lower value) was 1 and the normalized growth (locus YLR133W, strain CKI1, stronger effect = lower value) was 0.796. The normalized growth (locus YLR403W, strain SFP1, stronger effect = lower value) was 0.659 (active), the normalized growth (locus YML070W, strain DAK1, stronger effect = lower value) was 0.914 and the normalized growth (locus YMR001C, strain CDC5, stronger effect = lower value) was 0.939. It also gave a normalized growth (locus YMR205C, strain PFK2 (second series), stronger effect = lower value) of 0.759, a normalized growth (locus YNL006W, strain LST8, stronger effect = lower value) of 0.978 and a normalized growth (locus YNL020C, strain ARK1, stronger effect = lower value) of 0.802. For the same molecule, the normalized growth (locus YNL161W, strain CBK1, stronger effect = lower value) was 0.955, the normalized growth (locus YNL183C, strain NPR1, stronger effect = lower value) was 0.735 and the normalized growth (locus YNL207W, strain RIO2, stronger effect = lower value) was 0.858 (active). For the same molecule, the normalized growth (locus YNL222W, strain SSU72, stronger effect = lower value) was 0.956, the normalized growth (locus YNL307C, strain MCK1 (second series), stronger effect = lower value) was 0.695 and the normalized growth (locus YOL078W, strain AVO1, stronger effect = lower value) was 0.925. For the same molecule, the normalized growth (locus YOL136C, strain PFK27, stronger effect = lower value) was 0.922, the normalized growth (locus YOR061W, strain CKA2, stronger effect = lower value) was 0.902 and the normalized growth (locus YOR119C, strain RIO1, stronger effect = lower value) was 0.573 (active). The normalized growth (locus YOR231W, strain MKK1, stronger effect = lower value) was 0.912, the normalized growth (locus YOR329C, strain SCD5, stronger effect = lower value) was 0.965 and the normalized growth (locus YPL031C, strain PHO85, stronger effect = lower value) was 0.788. The normalized growth (locus YPL153C, strain RAD53, stronger effect = lower value) was 0.837, the normalized growth (locus YPL204W, strain HRR25, stronger effect = lower value) was 0.872 and the normalized growth (locus YPL209C, strain IPL1, stronger effect = lower value) was 0.934. For the same molecule, the normalized growth (locus YPL256C, strain CLN2, stronger effect = lower value) was 0.999, the normalized growth (locus YPR025C, strain CCL1, stronger effect = lower value) was 0.937 and the normalized growth (locus YPR106W, strain ISR1, stronger effect = lower value) was 0.913. The normalized growth (locus YPR111W, strain DBF20, stronger effect = lower value) was 0.874, the normalized growth (strain NNK1, stronger effect = lower value) was 0.908 and the normalized growth (strain TSCII, stronger effect = lower value) was 0.93.
